The record followed here is PubChem BioAssay (EPA / NIEHS).

Results filed as inconclusive are left out. Where a structure was tested more than once in an assay, its records may differ in their call. Active and inactive are the calls of the source. Rule for the calls: active = hit-call score of the fitted dose curve at least 0.9, where 1 is the maximum; inconclusive = response in the unintended direction; inactive = score below 0.9.

A word on the AC50: it is the midpoint of the concentration-response curve, whichever way the signal moves.

Chain of human Phosphodiesterase 10 (PDE10), PDE10A (gene 10846) (Q9Y233 whole entry, looked up): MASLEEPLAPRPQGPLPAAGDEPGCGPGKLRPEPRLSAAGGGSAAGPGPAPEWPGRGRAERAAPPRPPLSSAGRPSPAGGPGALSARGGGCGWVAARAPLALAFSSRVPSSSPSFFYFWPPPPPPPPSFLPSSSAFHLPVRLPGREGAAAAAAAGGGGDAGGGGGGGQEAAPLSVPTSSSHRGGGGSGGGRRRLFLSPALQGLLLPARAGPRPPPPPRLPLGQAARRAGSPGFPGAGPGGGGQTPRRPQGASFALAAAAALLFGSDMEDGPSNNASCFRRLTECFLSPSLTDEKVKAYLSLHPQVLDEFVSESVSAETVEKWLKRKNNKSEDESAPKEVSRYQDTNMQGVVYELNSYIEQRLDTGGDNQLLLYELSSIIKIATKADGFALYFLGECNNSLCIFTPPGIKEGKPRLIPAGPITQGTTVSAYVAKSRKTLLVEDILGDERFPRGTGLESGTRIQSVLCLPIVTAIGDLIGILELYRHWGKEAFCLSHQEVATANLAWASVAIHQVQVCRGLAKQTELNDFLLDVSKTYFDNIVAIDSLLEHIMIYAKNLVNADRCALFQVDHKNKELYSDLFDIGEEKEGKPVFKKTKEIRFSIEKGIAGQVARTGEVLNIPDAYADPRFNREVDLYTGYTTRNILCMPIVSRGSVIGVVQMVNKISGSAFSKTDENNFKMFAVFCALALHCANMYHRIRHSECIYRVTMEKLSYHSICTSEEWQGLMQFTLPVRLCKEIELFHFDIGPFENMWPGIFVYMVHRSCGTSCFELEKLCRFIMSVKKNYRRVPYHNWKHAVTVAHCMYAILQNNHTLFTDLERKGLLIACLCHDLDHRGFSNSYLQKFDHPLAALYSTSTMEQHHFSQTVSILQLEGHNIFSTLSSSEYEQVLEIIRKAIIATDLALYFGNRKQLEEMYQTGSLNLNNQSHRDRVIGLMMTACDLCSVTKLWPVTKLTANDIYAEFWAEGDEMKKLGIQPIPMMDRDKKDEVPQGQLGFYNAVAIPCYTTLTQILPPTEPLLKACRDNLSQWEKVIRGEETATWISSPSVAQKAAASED

One experiment addresses human Phosphodiesterase 5 (PDE5), PDE5A (gene 8654) (UniProt O76074). The experiment can be described thus: NVS_ENZ_hPDE5: NovaScreen (NVS) Enzymatic Assay for human Phosphodiesterase 5 (PDE5) (AID 2283194). The gist of the method: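 Recombinant human PDE5 with specific substrate, read 1 h after dosing by fluorescence with electrophoretic mobility-shift separation of substrate and product. Initial single-concentration duplicate screen at 25 uM, actives followed in concentration series; loss of activity versus DMSO.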
Consider `O=C(c1ccccc1)c1ccccc1`, for which the outcome was inactive.
Turning to `CS(=O)(=O)c1ccc([C@@H](CC2CCCC2)C(=O)Nc2cnccn2)cc1Cl`, the AC50 was 8.2 µM (active).
For `CCCCCC(C)OC(=O)COc1ccc(Cl)c2cccnc12` (stereo unspecified), the compound was classed as inactive.

A further experiment addresses human Phosphodiesterase 10 (PDE10), PDE10A (gene 10846) (UniProt Q9Y233). The experiment can be described thus: NVS_ENZ_hPDE10: NovaScreen (NVS) Enzymatic Assay for human Phosphodiesterase 10 (PDE10) (AID 2283195). The gist of the method:
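PDE10A, cell-free; 1 h incubation; fluorescence intensity + electrophoretic mobility shift separating substrate/product; DMSO = baseline; 25 uM duplicate primary, CRC up to 50 uM.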
Turning to `CC(=O)CC(C)C`, the call was inactive.
On the same count and under the same terms, the result for `CCCC=O` reads “inactive”; that for `CCOC(OCC)C(=O)c1ccccc1`, “inactive”.
For the compound `O=C(NO)c1ccccc1`, the AC50 is 7.2 µM (active) and the call was inactive.
As for `CCCCCCCCCCCCCCCCCC[N+](C)(C)Cc1ccccc1`, the call was inactive.
For the compound `O=C(NCc1ncc(C(F)(F)F)cc1Cl)c1c(Cl)cccc1Cl`, the outcome was inactive.
As to `CCCCCCCCCCCCOS(=O)(=O)O`, the AC50 was 25 µM (active).
As to `CCc1cccc(CC)c1NC(=O)C(=O)O`, the call was inactive.
For `CCC1CO1` (stereo unspecified), the AC50 was 6.67 µM (active).
`CCCCCCCCC(C)=O`: the outcome was inactive.
On the same count and under the same terms, the result for `Clc1ccc(Nc2nnc(Cc3ccncc3)c3ccccc23)cc1` reads “inactive”; that for `O=C1OC2(c3ccccc31)c1cc(I)c(O)c(I)c1Oc1c2cc(I)c(O)c1I`, “inactive”.
